From PubChem BioAssay AID1851 (National Center for Advancing Translational Sciences (NCATS), 2009)
Out of some 16,000 compounds screened, about 5,800 (36%) were called active. Roughly 23% stayed inconclusive and do not appear here. Some of the results follow. Values without a mark were called inactive. Calls follow the shape of the dose curve; as a rule, active = well fitted curve in the direction sought with a large enough effect; inconclusive = small, poorly fitted or top-dose-only effect, or effect the other way; inactive = no such curve, though single readings can be large or run the other way.

These compounds were tested against Cytochrome P450 2C19 (Homo sapiens) (UniProt P33261) (assay: Cytochrome panel assay with activity outcomes). Conditions: recombinant CYP, pro-luciferin dealkylation, luminescence, p450-cyp2c19; series mostly up to 57.1 µM.
% is scaled to controls: 0 for no effect and ±100 for the full control effect.

Chain of Cytochrome P450 2C19 (Homo sapiens) (P33261 whole entry, looked up): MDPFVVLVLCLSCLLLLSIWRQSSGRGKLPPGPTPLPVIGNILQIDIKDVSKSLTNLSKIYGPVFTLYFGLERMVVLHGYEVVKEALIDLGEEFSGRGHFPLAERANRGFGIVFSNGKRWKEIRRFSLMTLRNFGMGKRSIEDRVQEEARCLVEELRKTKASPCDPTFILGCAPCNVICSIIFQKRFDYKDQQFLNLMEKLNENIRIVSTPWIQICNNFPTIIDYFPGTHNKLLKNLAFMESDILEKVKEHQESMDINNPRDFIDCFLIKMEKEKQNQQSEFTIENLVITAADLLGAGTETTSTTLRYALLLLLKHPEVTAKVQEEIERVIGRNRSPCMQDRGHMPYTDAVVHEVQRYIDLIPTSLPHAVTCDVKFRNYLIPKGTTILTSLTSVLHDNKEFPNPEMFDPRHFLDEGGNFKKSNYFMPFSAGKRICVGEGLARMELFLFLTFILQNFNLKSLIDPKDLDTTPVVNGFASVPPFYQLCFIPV

| Structure (SMILES) | AC50 | activity, negative = inhibition |
| --- | --- | --- |
| COc1cccc(Cn2c(=O)c(-c3cn(C)c4ccccc34)nc3cnc(OC)nc32)c1 | inactive |  |
| CCn1ccc(C(=O)NC2=C(C#N)CCC2)n1 | inactive |  |
| CCCC(=O)Nc1ccc2nc(SCC(=O)Nc3ccc(N4CCOCC4)c(Cl)c3)sc2c1 | 3.98 µM (active) |  |
| COc1ccc(CC(=S)N2CCOCC2)cc1OC | 10 µM (active) |  |
| COc1ccc(-n2c(=O)c(C)nc3cnc(N4CCOCC4)nc32)cc1 | inactive |  |
| O=C(c1ccccc1)c1nc2ccccc2n(CCCn2c(=O)c(C(=O)c3ccccc3)nc3ccccc32)c1=O | 1 µM (active) |  |
| N#CCCn1c(=O)c(-c2ccc(F)cc2)nc2cnc(Oc3cccc(Cl)c3)nc21 | inactive |  |
| CCNc1ncc2nc(-c3cccc(C#N)c3)c(=O)n(CCC#N)c2n1 | inactive |  |
| Cc1noc(C)c1C(=O)N1CCC2(CCN(C(=O)NC(C)C)CC2)CC1 | inactive |  |
| O=C(c1cccc(F)c1)N1CCC2(CC1)CN(c1cccc(-c3ccccc3)c1)C2 | inactive |  |
| Cc1nc2cnc(N(C)C)nc2n(CCc2ccccc2)c1=O | 0.631 µM (active) |  |
| S=C(Nc1cccc(Cl)c1)NC1CCCCC1 | 7.08 µM (active) |  |
| CN(C)c1nc(N)c(C(=O)N=C(N)N)nc1Cl | inactive |  |
| COc1cc(/C=C(/C#N)c2nc3ccccc3[nH]2)ccc1Oc1ncccc1[N+](=O)[O-] | 3.98 µM (active) |  |
| COc1ccccc1/C=N/NC(=O)CC(=O)Nc1ccc(Cl)c(Cl)c1 | 11.2 µM (active) |  |
| N=c1nc(N2CCCCC2)cc(N)n1O | inactive |  |
| Cc1ccccc1-c1cc(Nc2ccc(F)cc2)ncn1 | 0.631 µM (active) |  |
| CCCS(=O)(=O)N1CCCC(C(=O)NCCN(C)Cc2ccccc2)C1 (stereo not given) | inactive |  |
| COc1ccc(N2C(=O)CCC(C(=O)O)C2c2ccc(F)cc2)cc1 (stereo not given) | inactive |  |
| Cc1ccccc1-n1ncc2c(SCC(=O)N3c4ccccc4CC3C)ncnc21 (stereo not given) | 7.08 µM (active) |  |
| O=C(Nc1cccc(C(F)(F)F)c1)C1CCCN1S(=O)(=O)c1cccc2cccnc12 (stereo not given) | 11.2 µM (active) |  |
| O=C(O)[C@H]1CCCNC1 | inactive |  |
| CN=C1N[C@H](c2ccccc2)N(c2ccccc2)S1 | inactive |  |
| O=C(CSc1nnc2c(n1)[nH]c1ccc(F)cc12)OCc1ccccc1 | 0.398 µM (active) |  |
| O=c1[nH]cc(CS(=O)(=O)Cc2c[nH]c(=O)[nH]c2=O)c(=O)[nH]1 |  | 41% [at 11.4 µM] |
| O=C(O)Cc1cc2ccccc2nc1C(=O)O | inactive |  |
| CN(C)c1ncc2nc(-c3ccccc3)c(=O)n(Cc3ccc(F)cc3)c2n1 | inactive |  |
| N#Cc1cccc(-c2nc(N3CCNCC3)c3ccccc3n2)c1 | inactive |  |
| Cn1c(=O)c2[nH]cnc2n(C)c1=O | inactive |  |
| Cc1ccc(OC[C@H](O)[C@H](C)NC(C)C)c2c1CCC2 | inactive |  |
